# Records with an inconclusive call do not appear. Where a call stands in place of a potency, no number is given. Values without a mark were called inactive. Activity calls are given as the source filed them. Unless noted, calls follow the shape of the dose curve; as a rule, active = well fitted curve in the direction sought with a large enough effect in the repeat runs; inconclusive = weak or mixed curves; inactive = no such curve, though single readings can be large; an effect the other way counts as inactive or inconclusive.
# Assays:
# [1] = qHTS assay to identify small molecule antagonists of the estrogen related receptor (ERR) signaling pathway from Tox21 library - cell viability counter screen (AID 1224834); also: nearly all actives have a fitted effect of over 30% in size; also: potency is read from the fitted curve at half-maximal effect
# Method in brief: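 CellTiter-Fluor fluorescence, read after 30 min at 37 C, measures viability of ERR cells. Cells plated at 2,000/well and incubated 6 h before pin-tool compound addition, then exposed 17.5 hours at 37 C.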
# [2] = target: Luciferin 4-monooxygenase (Photinus pyralis) (UniProt P08659); experiment: qHTS assay to identify small molecule inhibitors of firefly luciferase (AID 1224835); also: nearly all actives have a fitted effect of over 25% in size; also: potency is read from the fitted curve at half-maximal effect
# Luciferin 4-monooxygenase (Photinus pyralis), sequence (P08659 whole entry, looked up): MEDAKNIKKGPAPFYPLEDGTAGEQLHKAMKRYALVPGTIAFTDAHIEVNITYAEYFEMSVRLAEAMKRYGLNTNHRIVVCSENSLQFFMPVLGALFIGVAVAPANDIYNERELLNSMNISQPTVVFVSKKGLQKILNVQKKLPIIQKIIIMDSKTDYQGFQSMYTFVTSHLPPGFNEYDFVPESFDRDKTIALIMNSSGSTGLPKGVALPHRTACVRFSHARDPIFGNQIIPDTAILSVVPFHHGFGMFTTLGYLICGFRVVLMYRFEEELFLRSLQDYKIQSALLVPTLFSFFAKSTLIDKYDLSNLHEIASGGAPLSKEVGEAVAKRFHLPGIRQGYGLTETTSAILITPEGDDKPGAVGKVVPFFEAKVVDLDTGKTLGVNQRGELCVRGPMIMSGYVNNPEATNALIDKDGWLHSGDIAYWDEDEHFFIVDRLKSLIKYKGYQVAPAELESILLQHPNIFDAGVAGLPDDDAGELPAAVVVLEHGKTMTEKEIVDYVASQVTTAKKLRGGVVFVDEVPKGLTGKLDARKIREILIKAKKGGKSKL
# Method in brief: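 Quantitative HTS format; KM concentrations of both substrates. Purified P. pyralis FLuc activity quantified from luminescence images.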
# [3] = qHTS assay to identify small molecule agonists of the constitutive androstane receptor (CAR) signaling pathway - cell viability counter screen (AID 1224836); also: nearly all actives have a fitted effect of over 45% in size; also: potency is read from the fitted curve at half-maximal effect
# Method in brief: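 Counter screen multiplexed with the CAR reporter readout: HepG2 cells co-transfected with hCAR and the CYP2B6-2.2kb construct receive a 15-concentration compound series and 0.75 uM PK11195 (final), then CellTiter-Fluor fluorescence is read after 23 h.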
# [4] = qHTS assay to identify small molecule antagonists of the constitutive androstane receptor (CAR) signaling pathway - cell viability counter screen (AID 1224837); also: nearly all actives have a fitted effect of over 45% in size; also: potency is read from the fitted curve at half-maximal effect
# Method in brief: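 Cytotoxicity counter-screen: CellTiter-Fluor fluorescence after 23 h compound exposure (15-point qHTS) in double-stable HepG2-CYP2B6-hCAR cells, with 50 nM CITCO added.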
# [5] = target: Nuclear receptor subfamily 1 group I member 3 (Homo sapiens) (UniProt Q14994); experiment: qHTS assay to identify small molecule antagonists of the constitutive androstane receptor (CAR) signaling pathway (AID 1224838);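 also: HepG2 cells stably expressing hCAR with CYP2B6 luciferase reporter stimulated by CITCO; nearly all actives have a fitted effect of over 40% in size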; also: potency is read from the fitted curve at half-maximal effect
# Nuclear receptor subfamily 1 group I member 3 (Homo sapiens), sequence (Q14994 whole entry, looked up): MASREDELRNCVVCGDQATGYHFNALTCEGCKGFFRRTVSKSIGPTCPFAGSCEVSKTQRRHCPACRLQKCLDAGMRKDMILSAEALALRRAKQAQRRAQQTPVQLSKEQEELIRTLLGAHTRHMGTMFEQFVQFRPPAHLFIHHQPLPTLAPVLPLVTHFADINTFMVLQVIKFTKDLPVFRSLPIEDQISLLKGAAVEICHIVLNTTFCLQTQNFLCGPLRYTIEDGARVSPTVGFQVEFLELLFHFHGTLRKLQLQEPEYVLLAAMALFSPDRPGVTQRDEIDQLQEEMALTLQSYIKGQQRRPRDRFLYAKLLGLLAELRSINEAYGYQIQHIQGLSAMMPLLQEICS
# Method in brief: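 Antagonism measured as luciferase signal (ONE-Glo, 30 min, room temperature) in CAR-stimulated cells: HepG2-CYP2B6-hCAR double-stable line exposed 24 hr at 37 C to compound in a 15-point series plus 50 nM CITCO.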
# [6] = target: Nuclear receptor subfamily 1 group I member 3 (Homo sapiens) (UniProt Q14994); experiment: qHTS assay to identify small molecule agonists of the constitutive androstane receptor (CAR) signaling pathway (AID 1224839); also: nearly all actives have a fitted effect of over 15% in size; also: potency is read from the fitted curve at half-maximal effect; as to activation: series mostly up to about 92 µM
# Method in brief: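 A 15-concentration quantitative screen uses HepG2 cells co-transfected stably with human CAR and CYP2B6-2.2kb reporter. Treatment lasts 24 h with 0.75 uM PK11195 final present; ONE-Glo luminescence is the signal.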
# [7] = qHTS assay to identify small molecule antagonists of the estrogen related receptor signaling pathway with the pleiotropic PPARgamma coactivator (PGC) from Tox21 10K library - cell viability counter screen (AID 1224840; active = well fitted cell-killing curve with a large enough effect in the repeat runs, not every such curve was filed as active; also: nearly all actives have a fitted effect of over 40% in size; also: potency is read from the fitted curve at half-maximal effect)
# Method in brief: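 Counter-screen for cytotoxicity: after 17.5 h compound exposure at 37 C, CellTiter-Fluor reagent added to PGC/ERR cells for 30 min and fluorescence read. Cells were seeded at 2,000 per well 6 h before dosing.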
# [8] = qHTS assay to identify small molecule antagonists of the estrogen related receptor signaling pathway with the pleiotropic PPARgamma coactivator (PGC) from Tox21 10K library (AID 1224841; call rule not given here; also: actives are mostly falling curves and most rising ones were filed inactive; nearly all actives have a fitted effect of over 50% in size; also: potency is read from the fitted curve at half-maximal effect)
# Method in brief: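 Luminescence (One-Glo, 30 min at room temperature) after 18 h compound treatment at 37 C of PGC/ERR reporter cells plated at 2,000 cells/well and settled 6 h beforehand.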
# [9] = qHTS assay to identify small molecule agonists of the estrogen related receptor signaling pathway with the pleiotropic PPARgamma coactivator (PGC) from Tox21 10K library (AID 1224842); also: nearly all actives have a fitted effect of over 15% in size
# Method in brief: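 PGC/ERR reporter cells (NTP line) were seeded 2,000 per well, rested 6 h at 37 C/5% CO2, then pin-dosed with compounds in DMSO for 18 h at 37 C; luciferase read by One-Glo luminescence after 30 min at room temperature.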
# [10] = target: Thyrotropin receptor (Homo sapiens) (UniProt P16473); experiment: qHTS assay to identify small molecule agonists of the thyroid stimulating hormone receptor (TSHR) signaling pathway (AID 1224843; calls by dose curve; also: nearly all actives have a fitted effect of over 45% in size; also: potency is read from the fitted curve at half-maximal effect)
# Thyrotropin receptor (Homo sapiens), sequence (P16473 whole entry, looked up): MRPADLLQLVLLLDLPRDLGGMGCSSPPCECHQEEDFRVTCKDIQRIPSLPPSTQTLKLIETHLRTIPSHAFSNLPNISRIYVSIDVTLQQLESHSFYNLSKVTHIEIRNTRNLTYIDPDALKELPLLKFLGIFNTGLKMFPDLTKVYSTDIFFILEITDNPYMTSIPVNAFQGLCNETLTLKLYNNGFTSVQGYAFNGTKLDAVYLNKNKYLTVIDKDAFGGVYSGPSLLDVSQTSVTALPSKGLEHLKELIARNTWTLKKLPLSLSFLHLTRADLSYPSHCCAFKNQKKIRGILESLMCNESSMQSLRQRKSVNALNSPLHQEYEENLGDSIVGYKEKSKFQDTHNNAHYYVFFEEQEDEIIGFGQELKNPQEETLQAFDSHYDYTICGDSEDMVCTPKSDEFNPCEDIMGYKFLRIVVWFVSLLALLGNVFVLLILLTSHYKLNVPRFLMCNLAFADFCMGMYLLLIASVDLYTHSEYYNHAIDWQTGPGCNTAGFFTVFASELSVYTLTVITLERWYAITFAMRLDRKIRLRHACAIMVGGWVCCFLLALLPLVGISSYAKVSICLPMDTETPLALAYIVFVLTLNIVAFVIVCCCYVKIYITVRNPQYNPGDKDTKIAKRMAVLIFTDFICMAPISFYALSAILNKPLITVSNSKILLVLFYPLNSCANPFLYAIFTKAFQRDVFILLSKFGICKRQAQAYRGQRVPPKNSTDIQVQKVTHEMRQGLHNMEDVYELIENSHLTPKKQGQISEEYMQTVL
# Method in brief: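 Compounds are titrated over 15 concentrations, in triplicate, onto TSHR-HEK293 cells seeded at 800/well. Plates sit 30 min at room temperature before cAMP-d2 and anti-cAMP cryptate are added; signal is read after a further hour.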
# [11] = qHTS assay to identify small molecule agonists of H2AX - cell viability counter screen (AID 1224847; calls by dose curve; also: nearly all actives have a fitted effect of over 30% in size; also: potency is read from the fitted curve at half-maximal effect)
# Method in brief: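 We seed wild-type CHO-K1 cells overnight, treat them for 3 hr at 37C with compounds in 15-concentration series, and quantify remaining viability by CellTiter-Glo luminescence.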
# [12] = qHTS assay to identify small molecule antagonists of the estrogen related receptor (ERR) signaling pathway from Tox21 library (AID 1224848); also: nearly all actives have a fitted effect of over 50% in size
# Method in brief: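 First, 2,000 ERR cells per well were plated and held 6 h at 37 C/5% CO2. Next, compounds in DMSO were pinned in and left 18 h at 37 C. Finally, ONE-Glo was added and luminescence read after 30 min at room temperature.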
# [13] = qHTS assay to identify small molecule agonists of the hypoxia (HIF-1) signaling pathway - cell viability counter screen (AID 1224844; calls by dose curve; also: nearly all actives have a fitted effect of over 50% in size; also: potency is read from the fitted curve at half-maximal effect)
# Method in brief: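 Cytotoxicity measured by CellTiter-Glo ATP luminescence in the wells also read for beta-lactamase signal. Cells were HRE-bla ME-180 (2,000/well, 0.5% dialyzed FBS), exposed to compounds for 17 h at 37C.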
# [14] = qHTS assay to identify small molecule agonists of H2AX (AID 1224845; active = well fitted activation curve with a large enough effect in the signal ratio in the repeat runs, not every such curve was filed as active; the % refers to the signal ratio; also: potency is read from the fitted curve at half-maximal effect)
# Method in brief: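 Wild-type CHO-K1 cells plated overnight, then exposed 3 hr at 37C to compounds at 15 concentrations (0.76% DMSO). Lysed, then HTRF anti-pH2AX(S139)-cryptate/anti-H2AX-d2 detection after 24 hr at room temperature; emissions 665 and 620 nm.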
# [15] = qHTS assay to identify small molecule agonists of the hypoxia (HIF-1) signaling pathway (AID 1224846; active = well fitted activation curve with a large enough effect in the signal ratio in the repeat runs, not every such curve was filed as active; the % refers to the signal ratio)
# Method in brief: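 Compounds added to ME-180 cells carrying hypoxia-response-element beta-lactamase reporter (0.5% dialyzed FBS, 5 h preplating), 17 h at 37C; agonist activity detected by CCF4-AM B/G FRET read-out.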
# [16] = qHTS assay to identify small molecule antagonists of the estrogen related receptor signaling pathway with the pleiotropic PPARgamma coactivator (PGC) cell viability counter screen (AID 1224822; also: series mostly up to about 46 µM)
# Method in brief: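 Viability counter-screen read by fluorescence intensity after 30 min with CellTiter-Fluor at 37 C; PGC/ERR reporter cells were exposed to compounds for 17.5 h at 37 C following a 6 h preincubation.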
# [17] = qHTS assay to identify small molecule agonists of the estrogen related receptor signaling pathway with the pleiotropic PPARgamma coactivator (PGC) (AID 1224823)
# Method in brief: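 Luminescence from One-Glo reagent (30 min, room temperature) was read after 18 h compound treatment at 37 C of PGC/ERR cells plated 6 h beforehand; compounds delivered in DMSO by pin tool.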
SMILES,Potency [1],Potency [2],Potency [3],Potency [4],Potency [5],Potency [6],Potency [7],Potency [8],Potency [9],Potency [10],Potency [11],Potency [12],Potency [13],Potency [14],Potency [15],Potency [16],Potency [17]
O=C1CCCCCCCCCCCCCC1,inactive,inactive,inactive,inactive,inactive,30.6 µM (active),inactive,inactive,inactive,inactive,inactive,inactive,–,–,–,–,–
O=C(CCN1CCC(c2ccccc2)C1)c1ccc2c(c1)OCCO2 (centres undefined),inactive,inactive,inactive,inactive,inactive,inactive,inactive,–,–,inactive,–,–,–,–,–,–,–
Cc1ccc(S(=O)(=O)C(I)I)cc1,61.1 µM (active),39.9 µM (active),48.6 µM (active),34.4 µM (active),27.3 µM (active),inactive,48.6 µM (active),–,inactive,3.06 µM (active),22.5 µM (active),–,13.8 µM (active),16 µM (active),–,–,–
O=C1OCc2ccccc21,inactive,inactive,inactive,inactive,inactive,inactive,inactive,–,–,inactive,inactive,–,inactive,inactive,inactive,–,–
CN1C2CC(OC(=O)[C@H](CO)c3ccccc3)CC1C1OC12 (some centres undefined),–,–,–,–,–,–,–,–,–,–,–,–,–,–,–,inactive,–
C/C(=C\c1ccc(C(=O)O)cc1)c1ccc2c(c1)C(C)(C)CCC2(C)C,inactive,–,inactive,inactive,–,–,inactive,–,–,inactive,inactive,–,–,inactive,inactive,inactive,–
CCCCCCN(CCCCCC)C(=O)Cc1c(-c2ccc(F)cc2)[nH]c2ccccc12,–,–,–,–,–,–,–,–,–,–,–,–,–,–,–,–,inactive
Clc1cccc(Cl)n1,inactive,inactive,inactive,inactive,inactive,inactive,inactive,inactive,inactive,–,inactive,–,inactive,inactive,inactive,–,–
Nc1ccn([C@H]2O[C@H](CO)[C@@H](O)C2(F)F)c(=O)n1,–,–,–,–,–,–,–,–,–,–,–,–,–,–,–,inactive,–
Nc1c(Br)cc([N+](=O)[O-])cc1Br,inactive,inactive,inactive,inactive,inactive,inactive,inactive,54.5 µM (active),inactive,–,inactive,–,inactive,inactive,inactive,–,–
CCCCCCCCCCCCCCCCC(C(=O)O)C(O)(CC(=O)O)C(=O)O (centres undefined),inactive,inactive,inactive,inactive,inactive,inactive,inactive,inactive,inactive,inactive,inactive,–,–,inactive,–,–,–
CC1=C(/C=C/C(C)=C/C=C/C(C)=C\C(=O)O)C(C)(C)CCC1,inactive,63.5 µM (active),inactive,–,inactive,27.4 µM (active),inactive,–,–,–,inactive,–,34.8 µM (active),inactive,–,inactive,–
